Experimental findings from PubChem BioAssay (NCATS) are described below.

Records with an inconclusive call do not appear. Entries that show only a call come without a potency. The source made the active and inactive calls. Calls come from the whole dose curve; as a rule, active = well fitted inhibition curve with a large enough effect; inconclusive = small, poorly fitted or top-dose-only effect; inactive = flat fitted curve, though single readings scatter.

The test deals with Calcium and integrin-binding protein 1 (Homo sapiens) (UniProt Q99828). The experiment in a line: Primary qHTS for Identification of Calcium Integrin Binding Protein 1 (CIB1) Competitor (AID 1508620).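 Note: GST tagged CIB1 binding a fluorescein labelled alphaIIb integrin peptide tracer; top concentration of the series differs between compounds.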 The conditions noted are these: CIB1-GST / FITC-alphaIIb peptide fluorescence polarization; series mostly up to 114 µM. The essentials: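 CIB1-GST (1 uM final) and compound incubated 15 min at room temperature before adding FITC-alphaIIb peptide tracer (100 nM final). Competition for binding read by fluorescence polarization (ex 480, em 540) after another 15 min at room temperature.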
Sequence of Calcium and integrin-binding protein 1 (Homo sapiens) (Q99828 whole entry, looked up): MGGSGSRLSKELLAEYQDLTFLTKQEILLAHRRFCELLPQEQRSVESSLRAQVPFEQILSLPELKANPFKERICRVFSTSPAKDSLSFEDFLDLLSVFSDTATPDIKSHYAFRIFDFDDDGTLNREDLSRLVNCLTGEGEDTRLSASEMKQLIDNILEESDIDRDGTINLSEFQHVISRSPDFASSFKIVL
As for `O=C(CSc1nnc(-c2cccc([S+](=O)([O-])N3CCCC3)c2)n1-c1ccccc1)Nc1cccc(F)c1`, the Potency result was “inactive”.

With `CCOC(=O)C1CCN(C(=O)C2(NC(=O)Nc3ccccc3Cl)CC2)CC1`, the Potency entry is “inactive”. With `N#Cc1ccc(S(=O)(=O)N2CCN(S(=O)(=O)c3ccc4c(c3)OCCO4)CC2)cc1` the entry was “inactive”. In the case of `Cc1cc2c(s1)c1cnn(Cc3ccc(Cl)c(Cl)c3)c(=O)c1n2C` it was “inactive”; in that of `Cc1c(C(=O)OC[C@H]2CCCO2)[nH]c2c1C(=O)CC(c1ccco1)C2` (some centres undefined), “inactive”. In the case of `Cc1cc2c(s1)c1cnn(Cc3ccc(F)c(F)c3)c(=O)c1n2C` it was “inactive”. For the molecule `COc1cccc(C2=Nn3c(nnc3-c3cccc(OC)c3OC)SC2)c1`, the Potency result is “inactive”. In the case of `CCOC(=O)c1[nH]c2c(c1C)C(=O)CCC2` it was “inactive”; in that of `O=C1c2ccccc2C(=O)N1Cc1ccccn1`, “inactive”; in that of `O=S(=O)(c1ccc2c(c1)OCCO2)N1CCN(S(=O)(=O)c2cc(F)c(Br)cc2F)CC1`, “inactive”. In the case of `O=S1(=O)N=C(Oc2cccc(Br)c2)c2ccccc21` it was “inactive”; in that of `CCOc1ccc(CCNC(=O)CN(C)C)cc1OCC`, “inactive”. In the case of `Cc1ccc(NC(=O)Nc2nnc(-c3ccncc3)s2)cc1C` it was “inactive”; in that of `Cc1ccc(Cn2ncc3c4sc(C)cc4n(C)c3c2=O)cc1`, “inactive”. For `Oc1cccc2cc(-c3ccncc3)cnc12`, the Potency result is “inactive”. With `Cc1nnc(-c2cnn(C)c2N)n1CCCc1ccccc1` the entry was “inactive”. In the case of `Cc1cc(C)n2ncc(C(=O)Nc3ccccc3)c2n1` it was “inactive”.

`Oc1cc(NCCc2cccnc2)cc2cccnc12`: the Potency result is “inactive”. In the case of `O=C(O)c1ccc(-c2nn3c(=O)cc(N4CCNCC4)nc3s2)cc1`, the Potency entry was “inactive”.
